Assay results from PubChem BioAssay AID1868 (National Center for Advancing Translational Sciences (NCATS), 2009).
About 20 (0.007%) of roughly 270,000 compounds were called active. Calls come from the whole dose curve; as a rule, active = well fitted inhibition curve with a large enough effect; inconclusive = small, poorly fitted or top-dose-only effect, or effect the other way; inactive = flat fitted curve, though single readings scatter. The list is a sample of the results.

Target: Galactokinase (Homo sapiens) (UniProt P51570)
Sequence (P51570 whole entry, looked up): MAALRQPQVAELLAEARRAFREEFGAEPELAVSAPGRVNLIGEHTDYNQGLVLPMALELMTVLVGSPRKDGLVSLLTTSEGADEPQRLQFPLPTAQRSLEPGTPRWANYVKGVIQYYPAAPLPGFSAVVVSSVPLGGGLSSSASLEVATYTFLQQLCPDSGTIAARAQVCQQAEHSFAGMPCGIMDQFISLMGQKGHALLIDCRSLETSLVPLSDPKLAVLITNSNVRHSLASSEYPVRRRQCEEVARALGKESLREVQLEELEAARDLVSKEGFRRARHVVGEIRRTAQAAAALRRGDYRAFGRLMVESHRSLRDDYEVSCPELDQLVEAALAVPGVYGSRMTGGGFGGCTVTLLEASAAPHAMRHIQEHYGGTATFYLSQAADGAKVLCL
Test: qHTS Assay for Inhibitors of Human Galactokinase (GALK)
Settings: Purified GALK, Kinase-Glo residual ATP luminescence; series mostly up to 57.5 µM
Source text: NIH Molecular Libraries Probe Production Centers Network [MLPCN] NIH Chemical Genomics Center [NCGC] MLPCN Grant: R03 MH085689-01 Assay Submitter (PI): Kent Lai (University of Utah School of Medicine, 50 N Mario Capecchi Drive, Salt Lake City, UT 84132) NCGC Assay Overview: Inherited deficiency of galactose-1-phosphate uridyltransferase (GALT) can result in a potentially lethal disorder called Classic Galactosemia (OMIM 230400). Several lines of evidence indicate that an elevated level of galactose-1-phosphate (gal-1-p), the product of galactokinase (GALK), is a major, if not sole, pathogenic mechanism in patients with classic galactosemia. Therefore, finding inhibitors of GALK is a potential novel therapy for this inherent metabolic disease and is the long term goal of this project. GALK (provided by the assay submitter) was assayed using ATP and D-(+)-Galactose (Sigma-Aldrich cat# G0750) as substrates. Promega Kinase-Glo Plus (cat# V3774) technology was used to detect the residual ATP following kinetic reaction. Briefly, the Kinase-Glo Plus contains Ultra-Glo [2] luciferase and D-luciferin which generates a bioluminescence signal from the remaining ATP.
NCGC Assay Protocol Summary: Three uL/well of ATP-buffer solution (35 uM ATP, 20mM HEPES pH8.0, 5 mM MgCl2, 60 mM NaCl, 1 mM DTT, 0.01% BSA final concentration) was dispensed into 1536-well, assay plates (Greiner, solid white medium-binding plates) with Aurora Discovery BioRAPTR Flying Reagent Dispenser (FRD; Beckton-Dickenson). Compound solution (23 nL) was transferred to the assay plate using the Kalypsys 1536-pin tool. One uL/well GALK-galactose solution (5 nM GALK, 100 uM galactose, 20 mM HEPES pH8.0, 5 mM MgCl2, 60 mM NaCl, 1 mM DTT, 0.01% BSA final concentration) was then added using the FRD yielding a total kinase reaction volume of 4 uL/ well. After 1 hour of room temperature incubation, 4 uL Kinase-Glo Plus reagent was added for a final assay volume of 8 uL/ well. Luminescence was detected with the ViewLux plate reader (Perkin Elmer, Waltham, MA) after 10 min incubation using a 1 sec exposure time and 2x binning.

outcome, inactive:
Brc1ccccc1CN1CCC(Cc2ccccc2)CC1, CC1CCN(C2=NC(=O)/C(=C/c3ccc(O)cc3)S2)CC1, CC1(C)Cc2c(sc(NC(=O)C(=O)N3CCOCC3)c2C#N)CO1, COc1cc(Cl)ccc1OCc1cc(C(=O)N2CC[C@@H]3CCCC[C@H]3C2)no1, CCOc1ccc(CN2CCNC(=O)C2CC(=O)NCCCC2CCCC2)cc1 (configuration not stated), CCOc1ccc(S(=O)(=O)N2CCCC(C(=O)N3CCC(C(N)=O)CC3)C2)cc1Cl (configuration not stated), C=CCOc1ccc(/C=C/C(=O)OCC(=O)NC2CCCCCC2)cc1, CN(c1ccccc1)S(=O)(=O)c1ccc(NC(=O)COc2ccccc2)cc1, Oc1cccc(/C=N/Nc2ccc(Cl)nn2)c1O, O=C(NCCNc1ccc([N+](=O)[O-])cc1Cl)c1ccccc1F, COc1ccc(S(=O)(=O)/N=C2\C=C(NS(=O)(=O)c3ccccc3)C(=O)c3ccccc32)cc1, Cn1c(Nc2cccc(Cl)c2)nc2ccccc21, CCn1c(=O)c(C(=O)NCc2ccc3c(c2)OCO3)c(O)c2ccccc21, O=C(Nc1ccc(Cl)c(Cl)c1)c1ccccc1NC(=O)C1CC=CCC1C(=O)O (configuration not stated), Cc1cccc(N2CCN(C(=O)CCS(=O)(=O)c3ccc4c(c3)NC(=O)C(C)S4)CC2)c1C (configuration not stated), CC(C)(C)NC(=O)C(c1ccc(Cl)cc1)N(CCO)C(=O)c1snc(C(N)=O)c1N (configuration not stated), O=C(CN1CCCC1)Nc1sc2c(c1C(=O)Nc1ccccc1)CCCC2, O=C(N/N=C/c1cccc(OCc2ccccc2)c1)c1ccc(Br)o1, Cc1cc(C)n(CC(O)COc2ccc(C(C)(C)C)cc2)n1 (configuration not stated), COc1ccc(Oc2cn[nH]c2-c2ccc(OC)cc2O)cc1, CSc1nnc(NC(=O)c2nc(S(=O)(=O)Cc3ccc(C)cc3)ncc2Cl)s1, Cc1cc(N=Nc2ccc3ccccc3c2)ccc1O, Cc1ccc(-c2nc(-c3ccncc3)no2)c(C)c1, CCCNC(=O)CCn1nc(-c2ccccc2)c2ccccc2c1=O, COc1ccc(C(=O)/C=C/c2cccnc2)c(OC)c1, COc1ccc(S(=O)(=O)N2CCN(C(=O)N(C)C)C2C)cc1 (configuration not stated), CN(C)S(=O)(=O)N1CCC(Oc2cccc(C(=O)NCCCC3CCCC3)c2)CC1, O=C(Nc1ccccc1)c1ccc2c(c1)OCCCO2, Cc1[nH]n(C(N)=S)c(=O)c1N=Nc1ccc(Cl)cc1Cl, O=C(NC(=S)Nc1ccc(Cl)cc1Cl)C1CC1, COc1cccc(CNc2ncc(-c3ccccc3)n2C)c1, CCOc1ccccc1/C=N/Nc1nc2ccccc2o1, COc1ccc(CNc2cc(C)cc(C)c2)cc1OC, Cc1ccc(NC(=O)Nc2cccnc2)cc1, COc1ccc2cc(C(=O)C3CCCN(C(=O)c4sc(C)nc4C)C3)ccc2c1 (configuration not stated), CC(C)(C)C(=O)Nc1ccc(-c2cn3cccnc3n2)cc1, CC1(C(=O)N/N=C/c2cc3c(cc2Br)OCO3)CC1(Br)Br (configuration not stated), c1ccc(Cc2ccc(OCCn3ccnc3)cc2)cc1, CNS(=O)(=O)c1ccc(NC(=O)Nc2ccc3c(c2)OCO3)cc1, CC(=O)N(C)c1ccc(NC(=O)Nc2cccc3ccccc23)cc1, Cc1nonc1NC(=O)c1oc2ccccc2c1C, O=C(NCCCN1CCOCC1)c1ccc2c(c1)N(Cc1cccc(F)c1)C(=O)c1ccccc1S2, CSc1ccccc1OCc1cc(C(=O)N2C[C@H]3CC[C@H]2C3)no1, O=C(CNC(=O)Cc1ccccc1)N=Nc1c(O)[nH]c2ccc(Br)cc12, O=C(O)Cc1ccc(NC(=O)Nc2cccc3ccccc23)cc1, COc1ccc(C(=O)NC2=NCCS2)c(OC)c1, CCCOC1CCCN(C(=O)c2cc(COc3cncc(Cl)c3)on2)C1 (configuration not stated), CCc1ccc(C(=O)NC(=S)Nc2ccccc2N2CCOCC2)cc1, Nc1cc(N)nc(SCc2cccc(F)c2)n1, Cc1ccc(NS(=O)(=O)c2ccc3c(c2)n(C)c(=O)c(=O)n3C)c(C)c1, COc1ccc(N(Cc2ccc(N(C)C)cc2)C(=O)c2ccc(S(C)(=O)=O)cc2)cc1, CCCCC(=O)Nc1ccccc1N1CCN(c2ccc(F)cc2)CC1, CC(=O)Nc1ccc(NC(=O)C2CCCN2S(=O)(=O)c2cccc(C(F)(F)F)c2)cc1 (configuration not stated), COc1ccc(-c2noc(CCCC(=O)NC3CCCC3)n2)cc1OC, O=C(/C=C/c1ccco1)NC(=S)Nc1ccccc1Br, COc1ccc(CCNC(=O)C2CCCN(S(=O)(=O)c3ccc(OC)cc3)C2)cc1 (configuration not stated), Cc1ccnc(NC(=O)CCNS(=O)(=O)c2ccc(C)c(C)c2)c1, O=C(Nc1nnc(C2CC2)s1)c1cc(Cl)sc1Cl, COc1ccc(Nc2ncnc3sc(C)cc23)cc1, O=C(CN1CCC(NC(=O)C2CC2)CC1)Nc1ccccc1[N+](=O)[O-], Cc1cccc(C(=O)NC(=S)N(C)C2CCCCC2)c1, CN(CCO)c1ccc(/C=N/Nc2nncc3ccccc23)cc1, O=C(NCC(=O)N1CCN(c2ccccc2F)CC1)c1cccs1, Cc1ccc2nc(N3C(=O)C(O)=C(C(=O)c4ccco4)C3c3cccc(O)c3)sc2c1 (configuration not stated), C[n+]1cc(-c2ccccc2)oc1-c1ccccc1, Cc1cnc(NC(=O)c2ccc(Cl)nc2)s1, C=CCN1CCN(C(=O)CCCc2ccccc2)CC1, COc1ccc(N2CCN(S(=O)(=O)c3ccc4c(c3)N(C(C)=O)CCO4)CC2)cc1, O=C(O)CCC(=O)N(Cc1ccccc1)Cc1ccccc1, Cc1noc(C)c1CCC(=O)N1CCCC(CO)(Cc2ccccc2)C1 (configuration not stated), O=C(c1noc2c1CCCC2)N1CCc2ccccc2C1, Cc1cccc(NC(=O)c2ccc3c(=O)n(CC4CCCO4)c(=S)[nH]c3c2)c1 (configuration not stated)
